Laboratory results published in PubChem BioAssay (NCATS).
“And” between values parts separate entries of the source, which are not always exact repeats. Equal values may be shown once. Results filed as inconclusive are left out. Some compounds were tested as several samples or in several runs, with calls that do not always agree. The source made the active and inactive calls. The call rests on the fitted dose curve; in most records, active means well fitted curve in the direction sought with a large enough effect; inconclusive means small, poorly fitted or top-dose-only effect, or another doubt; inactive means no such curve, though single readings can be large; an effect the other way counts as inactive or inconclusive. Where a SMILES comes first, the peptide text is derived from it. [ ]: non-standard residue; d: D form. The star is where a group is joined. Sta = CC(C)C[C@H](N)[C@@H](O)CC(=O)O; Isovaleryl = CC(C)CC(=O)*

Legend:
[1] = molecular target: Cytochrome P450 3A7 (Homo sapiens) (UniProt P24462); test: Cytochrome P450 family 3 subfamily A member 7 (CYP3A7) small molecule antagonists: luciferase biochemical qHTS assay (AID 1963596); further: on the % scale 0 is the no-effect control and ±100 the full control effect; nearly all actives have a fitted effect of over 40% in size
Chain of Cytochrome P450 3A7 (Homo sapiens) (P24462 whole entry, looked up): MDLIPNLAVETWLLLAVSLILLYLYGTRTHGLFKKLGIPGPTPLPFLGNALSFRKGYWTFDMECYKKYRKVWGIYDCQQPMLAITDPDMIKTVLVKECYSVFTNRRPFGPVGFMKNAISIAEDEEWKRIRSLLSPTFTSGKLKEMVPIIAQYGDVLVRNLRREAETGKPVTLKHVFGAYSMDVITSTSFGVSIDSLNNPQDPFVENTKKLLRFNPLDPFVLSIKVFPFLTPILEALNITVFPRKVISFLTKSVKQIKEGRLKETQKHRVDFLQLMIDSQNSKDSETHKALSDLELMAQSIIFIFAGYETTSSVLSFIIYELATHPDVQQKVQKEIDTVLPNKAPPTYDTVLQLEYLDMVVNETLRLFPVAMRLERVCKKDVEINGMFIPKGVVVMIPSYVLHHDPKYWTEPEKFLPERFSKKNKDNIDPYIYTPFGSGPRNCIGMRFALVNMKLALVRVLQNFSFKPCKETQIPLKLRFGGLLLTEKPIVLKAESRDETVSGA
Summary of the method: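 Luminescence from luciferin released by CYP3A7 from a proluciferin substrate, read 20 min after detection reagent. Compound and enzyme-substrate mix sat 10 min before NADPH regeneration solution; reaction ran 1 h at room temperature.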

[2] = Viability qHTS for spleen associated tyrosine kinase inhibitor (SYKi) naive MV4-11 cells (AID 1963823); further: nearly all actives have a fitted effect of over 40% in size; further: potency means the concentration at half of the fitted maximal effect
Summary of the method: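 Seeding of 500 SYKi-naive MV4-11 cells per well onto pre-dispensed compounds preceded a 72 hr incubation at 37 C. Luminescent CellTiter-Glo signal, read after 10 min at room temperature, reflected viable cells.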

[3] = Viability qHTS for spleen associated tyrosine kinase inhibitor (SYKi) drug resistant MV4-11 cells (AID 1963824); further: nearly all actives have a fitted effect of over 35% in size; further: potency means the concentration at half of the fitted maximal effect
Summary of the method: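 SYK inhibitor-resistant MV4-11 AML cells, 500 per well, added to predispensed compounds and incubated 72 hr at 37 C, 5% CO2. Viability measured by CellTiter-Glo luminescence after 10 min at room temperature.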

[4] = Quantitative highthroughput screen to assess conditional lethalithy of NOMO1 cells grown in RPMI1640 with dialyzed fetal bovine serum (RPMI+ds) (AID 1963877); further: nearly all actives have a fitted effect of over 30% in size; further: potency means the concentration at half of the fitted maximal effect;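 on Viability: series mostly up to about 46 µM; 100% = DMSO control wells and 0% = empty wells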
Summary of the method: (§1)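 Each medium arm—HPLM with 10% dialyzed FBS, or RPMI1640 with 5 mM glucose and 10% untreated or dialyzed FBS—was screened against an 11-point, 3-fold compound titration for 48 h at 37 °C, with CellTiter-Glo luminescence as endpoint.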

[5] = Quantitative highthroughput screen to assess conditional lethalithy of P12 Ichikawa cells grown in Human Plasma-Like Medium with dialyzed fetal bovine serum (HPLM+ds) (AID 1963879); details: Potency: viability; further: nearly all actives have a fitted effect of over 35% in size; further: potency means the concentration at half of the fitted maximal effect; on Viability: series mostly up to about 46 µM
Summary of the method: as §1

[6] = Quantitative highthroughput screen to assess conditional lethalithy of P12 Ichikawa cells grown in RPMI1640 with dialyzed fetal bovine serum (RPMI+ds) (AID 1963880); details: Potency: P12-Ichikawa viability; further: nearly all actives have a fitted effect of over 35% in size; further: potency means the concentration at half of the fitted maximal effect;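 on Viability: 100% = DMSO wells and 0% = empty wells on each plate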
Summary of the method: as §1

[7] = Quantitative highthroughput screen to assess conditional lethalithy of P12 Ichikawa cells grown in RPMI1640 with untreated serum (RPMI+s) (AID 1963881); details: Potency: viability; further: nearly all actives have a fitted effect of over 35% in size; further: potency means the concentration at half of the fitted maximal effect;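 on Viability: series mostly up to about 46 µM; 100% = DMSO wells and 0% = empty wells without cells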
Summary of the method: as §1

[8] = Quantitative highthroughput screen to assess conditional lethalithy of SEM cells grown in RPMI1640 with unreated serum (RPMI+s) (AID 1963883); further: nearly all actives have a fitted effect of over 35% in size; further: potency means the concentration at half of the fitted maximal effect;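 on Viability: 100% = DMSO wells and 0% = empty wells without cells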
Summary of the method: as §1

[9] = Cellular viability qHTS for adrenocortical cancer (ACC) cell line SW-13 (AID 1963989); details: SW-13 ACC cells viability, CellTiter-Glo, 48 h; activity (max response): stronger effect = lower value; further: nearly all actives have a fitted effect of over 65% in size; further: potency means the concentration at half of the fitted maximal effect;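 on activity (max response): cells grown in serum-free medium with ITS supplement; on the % scale 0 is the no-effect control and ±100 the full control effect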
Summary of the method: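 Here, serum-free SW-13 cultures were dosed up to 46 uM. Following 48 h, ATP-dependent luminescence (CellTiter-Glo) reported viable cells, and logistic modeling produced IC50 values.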

[10] = Quantitative highthroughput screen to assess conditional lethalithy of NOMO1 cells grown in Human Plasma-Like Medium with dialyzed fetal bovine serum (HPLM+ds) (AID 1963878); further: nearly all actives have a fitted effect of over 35% in size; further: potency means the concentration at half of the fitted maximal effect;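 on Viability: 100% = DMSO wells and 0% = empty wells on each plate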
Summary of the method: as §1

[11] = Quantitative highthroughput screen to assess conditional lethalithy of SEM cells grown in Human Plasma-Like Medium with dialyzed fetal bovine serum (HPLM+ds) (AID 1963882); further: nearly all actives have a fitted effect of over 35% in size; further: potency means the concentration at half of the fitted maximal effect; on Viability: series mostly up to about 46 µM
Summary of the method: as §1

[12] = Quantitative highthroughput screen to assess conditional lethalithy of SEM cells grown in RPMI1640 with dialyzed fetal bovine serum (RPMI+ds) (AID 1963884); further: nearly all actives have a fitted effect of over 35% in size; further: potency means the concentration at half of the fitted maximal effect;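 on Viability: series mostly up to about 46 µM; 100% = DMSO control wells and 0% = empty wells without cells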
Summary of the method: as §1

[13] = Cellular viability qHTS for adrenocortical cancer (ACC) cell line NCI-H295R (AID 1963990); further: nearly all actives have a fitted effect of over 60% in size; further: potency means the concentration at half of the fitted maximal effect
Summary of the method: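 Viability of NCI-H295R after 48 h of treatment (final up to 46 uM) measured through cellular ATP luminescence.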

[14] = Quantitative highthroughput screen to assess conditional lethalithy of NOMO1 cells grown in RPMI1640 with untreated serum (RPMI+s) (AID 1963876); further: nearly all actives have a fitted effect of over 35% in size; further: potency means the concentration at half of the fitted maximal effect;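 on Viability: 100% = DMSO wells and 0% = empty wells without cells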
Summary of the method: as §1

C[C@H]1c2cccc(O)c2C(O)=C2C(=O)[C@]3(O)C(O)=C(C(N)=O)C(=O)[C@@H](N(C)C)[C@@H]3[C@@H](O)[C@@H]21
inactive and 16.6 µM (active): Potency [2]
inactive: Potency [1] | Potency [4] | Potency [5] | Potency [8] | activity (max response) [9] -2.36% and -5.39%
active: Potency [3] 14.8 µM | Potency [6] 16.6 µM | Potency [7] 18.7 µM

C[C@@H](N)c1ccc(C(=O)Nc2ccnc3[nH]ccc23)cc1
active: Potency [2] 4.17 µM | Potency [3] 10.3 µM | Potency [4] 18.7 µM | Potency [9] 25.1 µM
inactive: Potency [1] | Potency [6]

CC(C)NCC(O)COc1ccc(CCOCC2CC2)cc1 (stereo not drawn)
active: Potency [10] 16.6 µM
inactive: Potency [1] | Potency [2] | Potency [3] | Potency [5] | Potency [6] | Potency [7] | Potency [11] | Potency [12] | activity (max response) [9] -8.57% | Potency [13]

CN(C)C(=O)COC(=O)Cc1ccc(OC(=O)c2ccc(N=C(N)N)cc2)cc1
inactive and 7.42 µM (active): Potency [3]
active: Potency [10] 20.9 µM
inactive: Potency [1] | Potency [2] | Potency [13]

CC12CC3CC(C)(C1)CC(N)(C3)C2
active: Potency [3] 3.76 µM | Potency [4] 18.7 µM
inactive: Potency [1] | Potency [2] | Potency [11] | Potency [8] | Potency [12] | activity (max response) [9] -3.68% | Potency [13]

COC(=O)Nc1nc2ccc(C(=O)c3cccs3)cc2[nH]1
inactive: Potency [1]
active: Potency [2] 0.106 µM | Potency [3] 42.2 nM and 118 nM | Potency [5] 0.0187 µM | Potency [7] 0.0296 µM | Potency [9] 8.2 nM and 126 nM | Potency [13] 9.2 nM and 158 nM

Cc1[nH]c(=O)c(C#N)cc1-c1ccncc1
inactive: Potency [1] | Potency [2] | Potency [3] | Potency [10] | Potency [11] | Potency [8] | Potency [12] | activity (max response) [9] 14.7% and 1.4% and -7.07% | Potency [13]

CCn1cc(C(=O)O)c(=O)c2ccc(C)nc21
inactive: Potency [1] | Potency [2] | Potency [3] | Potency [4] | Potency [5] | Potency [6] | Potency [7] | Potency [11] | activity (max response) [9] 13.9% | Potency [13]
active: Potency [12] 5.9 µM

Cc1cn([C@@H]2C[C@@H](O)[C@H](CO)O2)c(=O)[nH]c1=O
active: Potency [5] 23.5 µM | Potency [6] 23.5 µM
inactive: Potency [1] | Potency [2] | Potency [3] | Potency [14] | activity (max response) [9] -17.5%

N=C(N=C(N)N)N1CCOCC1
inactive: Potency [1] | Potency [2] | Potency [3] | Potency [4] | Potency [10] | Potency [5] | Potency [6] | Potency [7] | Potency [11] | Potency [8] | Potency [12] | activity (max response) [9] -4.25% | Potency [13]

NCCOc1cc(C(=O)Nc2cc(OCCN)c3ccccc3n2)nc(C(=O)Nc2cc(OCCN)c3ccccc3n2)c1
inactive: Potency [1] | Potency [10]
active: Potency [2] 1.3 µM and 1.66 µM | Potency [3] 2.59 µM and 3.72 µM

N=c1nc(N2CCCCC2)cc(N)n1O
inactive: Potency [1] | Potency [2] | Potency [3] | Potency [14] | Potency [10] | Potency [5] | Potency [6] | Potency [7] | activity (max response) [9] 5.33%

Cc1nc2ccc(CN(C)c3ccc(C(=O)N[C@@H](CCC(=O)O)C(=O)O)s3)cc2c(=O)[nH]1
active: Potency [2] 0.0066 µM | Potency [3] 0.0074 µM | Potency [14] 418 nM
inactive: Potency [1] | Potency [8] | Potency [13]

Cc1cc(C(C)(C)C)cc(C)c1CC1=NCCN1
active: Potency [2] 3.72 µM | Potency [3] 5.25 µM
inactive: Potency [1] | Potency [5] | Potency [6] | Potency [7] | Potency [8] | Potency [12] | activity (max response) [9] -1.59% and -10.9% | Potency [13]

COc1cc2c(Nc3ccc(Cl)c(Cl)c3F)ncnc2cc1OCC1C[C@@H]2CN(C)C[C@@H]2C1 (stereo partly drawn)
inactive: Potency [1]
active: Potency [2] 1.86 µM | Potency [3] 2.31 µM and 2.95 µM | Potency [4] 23.4 µM | Potency [10] 13.2 µM | Potency [5] 20.9 µM | Potency [6] 23.4 µM | Potency [11] 14.8 µM | Potency [8] 20.9 µM | Potency [12] 20.9 µM | Potency [9] 2 µM | Potency [13] 7.94 µM and 8.91 µM

CC(C)CC(=O)N[C@H](C(=O)N[C@H](C(=O)N[C@@H](CC(C)C)[C@@H](O)CC(=O)N[C@@H](C)C(=O)N[C@@H](CC(C)C)[C@@H](O)CC(=O)O)C(C)C)C(C)C (Isovaleryl-VV[Sta]A[Sta]-OH)
active: Potency [8] 26.4 µM
inactive: Potency [1] | Potency [2] | Potency [3] | Potency [14] | Potency [10] | Potency [5] | Potency [6] | Potency [7] | activity (max response) [9] 4.2% and -6.21% | Potency [13]

CCn1cc(C(=O)O)c(=O)c2cc(F)c(N3CCNCC3)nc21
inactive: Potency [1] | Potency [5] | Potency [6] | Potency [7] | Potency [11] | Potency [8] | activity (max response) [9] 4.85% | Potency [13]
active: Potency [2] 0.0335 µM | Potency [3] 2.66 µM

Cc1ccc2c(n1)Oc1ccc(C(C)C(=O)OCC(=O)N(C)C)cc1C2 (stereo not drawn)
active: Potency [2] 11.9 µM
inactive: Potency [1] | Potency [3] | activity (max response) [9] -7.34% and -9.36%
